A549 tox-1: Nrf2 qHTS screen for inhibitors: counterscreen for cytotoxicity; Potency, µM (doses to about 46 µM), inactives show top-dose activity change, negative = cytotoxicity, most hits filed as inhibitors; A549 ARE-Fluc cells, CellTiter-Fluor viability, 18-24 h; 390,000 compounds, 0.16% hits; note: potency is the fitted concentration of half-maximal effect; % is set by controls: 0 for no effect and ±100 for the full control effect
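Cytotoxicity counterscreen: CellTiter-Fluor fluorescence was measured in A549 ARE_Fluc cells after 18-24 h of compound exposure in a concentration series. The subsequent BugLite luminescent read reports ARE-luciferase activity.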
B2AR arrestin: qHTS assay of beta-arrestin-biased ligands of beta2-adrenergic receptor; beta-arrestin recruitment to beta2AR, cell-based reporter; Potency, µM (highest dose often 46.1 µM), for the others: at the highest dose activation, most hits filed as activators; 330,000 compounds, 0.02% hits;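 note: potency is the fitted concentration of half-maximal effect; 0% = DMSO controls and full agonism = EC100 isoproterenol or metaproterenol; nearly all actives have a fitted effect of over 65% in size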
Nrf2 ARE act: qHTS of Nrf2 Activators. AREc32 ARE-luciferase reporter (MCF7-derived line), luminescence, 24 h. Potency, µM (highest dose often 46.1 µM), without a hit: at the top dose activation, actives largely listed as activators. 410,000 compounds, 0.31% hits. AID 624171, 2012; note: potency is the fitted concentration of half-maximal effect; % of control where 0% means no effect; nearly all actives have a fitted effect of over 65% in size
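Cells of the AREc32 ARE-luciferase line are plated in OPTI-MEM containing 5% FBS and left overnight at 37 deg C. Compounds are pinned in, incubation continues 24 hr, and firefly luciferase signal is then measured.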
Nrf2 inh: Nrf2 qHTS screen for inhibitors; A549 ARE-Fluc reporter, luciferase luminescence, 18-24 h; Potency, µM (titrated, usually from 46 µM), without a hit: top-dose activity change, negative = inhibition, usual class: inhibitors; 360,000 compounds, 2.1% hits; note: potency is the fitted concentration of half-maximal effect; % is set by controls: 0 for no effect and ±100 for the full control effect; nearly all actives have a fitted effect of over 60% in size
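Two sequential reads on A549 ARE_Fluc cells exposed to compound for 18-24 h: a CellTiter-Fluor fluorescence read for viability, then a luciferase luminescence read for Nrf2/ARE activity.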
miR-21 reporter: qHTS Assay for Modulators of miRNAs and/orActivators of miR-21; HeLa miR-21 FLuc reporter, luciferase, 48 h; Potency, µM (doses to about 38.3 µM), inactives show top-dose activity change, positive = activation, most hits filed as activators; 340,000 tested, under 10 active;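 note: % of control where 0% means no effect; miR-21 action dims this reporter so a rising signal means less miR-21 action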
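HeLa miR-21-FLuc reporter line, endogenous miR-21; 2000 cells/well in DMEM/10% FBS; compound titration up to ~40uM final, 48 h, 37 degree Celsius; luciferase detection reagent, 15 min lysis, CCD luminescence.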
FLuc counter 3: Nrf2 qHTS screen for inhibitors: Purified Fluc Biochemical Counterscreen for Hit Validation. purified firefly luciferase, luminescence inhibition. 1,400 compounds, 4% hits. Potency, µM (titrated, usually from 57.5 µM), without a hit: at the highest dose activity change, negative = inhibition, actives largely listed as inhibitors. shares compounds with Nrf2 inh. AID 720522, 2013; note: potency is the fitted concentration of half-maximal effect; % is set by controls: 0 for no effect and ±100 for the full control effect; nearly all actives have a fitted effect of over 65% in size
Target sequence (P08659 whole entry, looked up): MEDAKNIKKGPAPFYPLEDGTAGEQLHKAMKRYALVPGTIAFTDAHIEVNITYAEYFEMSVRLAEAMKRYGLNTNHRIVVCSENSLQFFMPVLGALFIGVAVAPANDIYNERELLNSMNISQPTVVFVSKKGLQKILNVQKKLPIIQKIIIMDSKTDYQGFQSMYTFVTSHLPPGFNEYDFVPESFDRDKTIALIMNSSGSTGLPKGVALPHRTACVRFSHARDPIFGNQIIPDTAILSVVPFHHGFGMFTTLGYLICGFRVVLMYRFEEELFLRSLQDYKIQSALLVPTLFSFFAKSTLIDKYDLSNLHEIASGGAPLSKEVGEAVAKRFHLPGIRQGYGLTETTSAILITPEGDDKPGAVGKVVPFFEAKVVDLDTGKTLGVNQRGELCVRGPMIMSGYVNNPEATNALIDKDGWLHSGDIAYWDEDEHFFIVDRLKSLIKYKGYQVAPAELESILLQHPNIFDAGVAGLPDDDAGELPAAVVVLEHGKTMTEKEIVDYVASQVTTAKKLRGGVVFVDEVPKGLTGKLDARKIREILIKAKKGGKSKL
A549 tox-2: Nrf2 qHTS screen for inhibitors: A549 ARE-Fluc Cytotoxicity Counterscreen for Hit Validation | shares compounds with Nrf2 inh | A549 ARE-Fluc cells, cytotoxicity counterscreen | Potency, µM (doses to about 46.1 µM), inactives show at the top dose activity change, negative = cytotoxicity, most hits filed as inhibitors | 1,400 compounds, 2% hits | AID 720523, 2013;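 note: potency is the fitted concentration of half-maximal effect; cells exposed to compounds for 18 to 24 hours; % is set by controls: 0 for no effect and ±100 for the full control effect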
ARE-Fluc inh: Nrf2 qHTS screen for inhibitors: Nrf2 A549 ARE-Fluc Confirmation Assay for Hit Validation. shares compounds with Nrf2 inh. 1,400 compounds, 74% hits. A549 ARE-firefly luciferase reporter, luminescence. Potency, µM (series often up to 46.1 µM), for the others: at the highest dose activity change, negative = inhibition, actives largely listed as inhibitors. AID 720524, 2013; note: potency is the fitted concentration of half-maximal effect; % is set by controls: 0 for no effect and ±100 for the full control effect; nearly all actives have a fitted effect of over 65% in size
The depositor's hits bear a star; ? = inconclusive; nt = no result given. In the library only some 2.2% were active in any assay of this set; here they are far more common. Calls come from the whole dose curve; as a rule, active = well fitted curve in the direction sought with a large enough effect; inconclusive = small, poorly fitted or top-dose-only effect, or another doubt; inactive = no such curve, though single readings can be large; an effect the other way counts as inactive or inconclusive.

SMILES | A549 tox-1 | B2AR arrestin | Nrf2 ARE act | Nrf2 inh | miR-21 reporter | FLuc counter 3 | A549 tox-2 | ARE-Fluc inh
O=C(Nc1ccc(-c2csc(Nc3ccccc3)n2)cc1)c1cccc(C(F)(F)F)c1 | -5.7% | -0.1% | 8.8% | 9.2µM* | 27.8% | -14.7% | -25.2% | 14.6µM*
O=C(NN=C(c1ccccc1)c1ccccn1)c1ccccc1 | ? | -0.7% | ? | 5.17µM* | nt | -24.6% | 6.51µM* | nt
O=C(NNc1ccnc2cc(Cl)ccc12)C1CCCCC1 | -17.3% | 0.1% | 0.6% | 3.26µM* | 16.6% | ? | -13.1% | 2.59µM*
CCC(NC(=O)c1cc(COc2ccc(C)nc2)on1)c1ccc(C)cc1 (centres undefined) | -22.1% | 0.4% | -0.5% | 8.2µM* | 2.1% | -0.5% | 5.3% | ?
COc1ccc(OC)c(NC(=O)C(C)Oc2ccc(Br)cc2)c1 (centres undefined) | 4.1% | -0.1% | 0.2% | -5.9% | -8.2% | nt | nt | nt
CO/N=C/NC(=O)NOCc1ccc(Cl)cc1Cl | -2.8% | 0.0% | 0.9% | 11.0% | -7.4% | nt | nt | nt
Cc1ccc(F)c(NC(=O)Nc2ccc3snnc3c2)c1 | -2.6% | nt | 0.6% | 0.6% | -23.3% | nt | nt | nt
c1ccc(-c2cn(-c3ccccc3)c3[n+]2CCS3)cc1 | -12.1% | 0.5% | -0.7% | ? | 22.3% | nt | nt | nt
Cc1cccc(C(=O)Nc2ccc3oc(-c4ccncc4)nc3c2)c1 | -2.4% | nt | -1.0% | 9.2µM* | 8.0% | -17.7% | -4.6% | 1.46µM*
COc1ccc(Cn2ncc3c4sc(C)cc4n(C)c3c2=O)cc1 | -4.1% | nt | nt | 2.5% | nt | nt | nt | nt
COc1ccc(-n2c(-c3ccccc3)c[n+]3c2CCC3)cc1 | -12.3% | -1.1% | 0.4% | 9.2µM* | ? | 0.9% | -12.2% | 6.51µM*
O=C(N/N=C/c1ccc([N+](=O)[O-])s1)c1ccccc1Br | ? | -1.2% | -2.6% | 9.2µM* | ? | ? | -18.8% | 5.8µM*
C[C@]12CCC(=O)C=C1CC[C@@H]1[C@@H]2[C@@H](O)C[C@@]2(C)[C@H]1CC[C@]2(O)C(=O)CO | 0.6% | -0.5% | 0.6% | 0.0291µM* | -31.4% | 3.2% | ? | 0.291µM*
COc1ccc(C(=O)Nc2ccc(Cl)c(S(=O)(=O)Nc3ccccc3OC)c2)cc1 | -12.4% | -0.5% | 0.4% | 7.31µM* | ? | ? | -10.3% | 9.2µM*
Cc1nc(Nc2ccc(Cl)cc2)cc(-c2ccccc2)n1 | -1.4% | nt | 0.1% | 21.1% | -19.7% | nt | nt | nt
O=C(Nc1nc(Nc2cc(F)cc(F)c2)nc(NC2CCCC2)n1)OCc1ccccc1 | 1.2% | nt | nt | 10.2% | nt | nt | nt | nt
COc1ccc(NC(=O)c2cc(S(=O)(=O)N3CCCC3)cn2C)cc1Cl | -6.7% | -0.6% | 0.2% | 3.66µM* | 0.1% | -15.6% | 1.4% | 16.2%
COc1cc(OC)cc(-c2cc3nc(C)c(CCC(=O)Nc4ccc(C(C)=O)cc4)c(C)n3n2)c1 | -10.2% | nt | -3.3% | 4.11µM* | ? | -12.4% | -4.7% | 18.4µM*
CCC(C(=O)NC1CCC(C)CC1)n1nc(C)c2sc3ccccc3c2c1=O (centres undefined) | -0.9% | nt | 6.9% | ? | -15.6% | nt | nt | nt
COc1cc(OC)cc(-c2cc3nc(C)c(CCC(=O)NCc4ccccc4)c(C)n3n2)c1 | 1.7% | -0.9% | -1.7% | 7.31µM* | ? | -17.7% | 3.3% | 7.31µM*
Cc1ccc(C(=O)NCC(=O)OCC(=O)c2ccc3ccccc3c2)cc1 | 21.2% | nt | nt | 4.7% | nt | nt | nt | nt
c1ccc2c(c1)CCN(c1ncnc3c1[nH]c1ccccc13)C2 | -25.2% | 0.2% | 1.9% | 5.8µM* | ? | -24.4% | -10.2% | 5.8µM*
C[C@]12CCC(=O)C=C1[C@H](O)C[C@@H]1[C@@H]2[C@@H](O)C[C@@]2(C)[C@H]1CC[C@]2(O)C(=O)CO | -1.1% | -0.4% | -0.4% | 6.9% | -24.1% | nt | nt | nt
O=C(O)C1CCCN1c1nc(-c2ccc(Cl)c(Cl)c2)cc(C(F)(F)F)n1 (centres undefined) | -13.6% | -0.8% | 0.1% | 7.31µM* | nt | -11.7% | -20.5% | nt
COc1cc(OC)cc(C2=Nn3c(nnc3-c3ccccc3OC)SC2)c1 | -2.6% | nt | nt | 10.5% | nt | nt | nt | nt
SMILES | A549 tox-1 | B2AR arrestin | Nrf2 ARE act | Nrf2 inh | miR-21 reporter | FLuc counter 3 | A549 tox-2 | ARE-Fluc inh
CC(=O)OCC(=O)C1(O)CCC2C3CCC4=CC(=O)C=CC4(C)C3(F)C(O)CC21C (centres undefined) | -4.7% | nt | 0.0% | 0.0103µM* | nt | 0.6% | -2.0% | 0.013µM*
Cc1cc(N2CCN(C/C=C/c3ccccc3)CC2)n2ncnc2n1 | -6.3% | -0.7% | 2.9% | ? | 4.5% | nt | nt | nt
Cc1cccc(Cn2c(CN3CCC(C(=O)NCCc4ccccc4)CC3)cc3ccccc32)c1 | -20.1% | nt | 8.7% | nt | ? | nt | nt | nt
COc1ccc(C2N(Cc3ccccc3)C(=O)c3ccccc3N2C)cc1COc1ccc(NC(C)=O)cc1 (centres undefined) | -10.0% | nt | nt | ? | nt | nt | nt | nt
CN(C)c1ccc(/C=C/c2ccc3c4ccccc4ccc3[n+]2-c2ccccc2)cc1 | 10.3µM* | 0.4% | -3.0% | 3.66µM* | ? | ? | 7.31µM* | 2.91µM*
CCn1c(C(=O)N2CCCC(C(=O)NCCCOC)C2)cc2sccc21 (centres undefined) | 0.7% | nt | 0.1% | -6.6% | -1.5% | nt | nt | nt
Cc1cccc(S(=O)(=O)c2c(N)n(Cc3ccco3)c3nc4ccccc4nc23)c1 | -19.2% | -0.1% | 0.1% | ? | 8.9% | nt | nt | nt
COc1ccc2c(c1)/C(=C\c1cccc(/C=C3/C(=O)Nc4ccc(OC)cc43)n1)C(=O)N2 | -28.5% | nt | 6.7% | 8.2µM* | nt | ? | -16.4% | ?
FC(F)Oc1ccc(NC(=S)NCc2ccccc2)cc1 | 9.9% | -0.9% | 2.3% | 4.6% | -15.9% | nt | nt | nt
CC12CCC(=O)C=C1CCC1C2C(O)CC2(C)C1CCC2(O)C(=O)CO (centres undefined) | -8.5% | -0.1% | -0.1% | 0.116µM* | -25.5% | -0.6% | -5.2% | 0.092µM*
O=C(NNC(=O)c1sc2cccc(Cl)c2c1Cl)Nc1ccccc1 | -14.4% | 0.1% | 0.3% | ? | -7.3% | nt | nt | nt
CC(=O)C1CCC2C3CCC4=CC(=O)CCC4(C)C3(F)C(O)CC12C (centres undefined) | -2.8% | nt | 0.2% | 0.92µM* | nt | 2.4% | -1.2% | 2.06µM*

Bioassay records as filed in PubChem.
